Measured values published in PubChem BioAssay AID1851 (National Center for Advancing Translational Sciences (NCATS), 2009).
Among all 16,000 compounds or so, about 4,000 (25%) were called active. Another 26% or so got no clear call; they are omitted. Not all results are given here. Values without a mark were called inactive. Calls come from the whole dose curve; as a rule, active = well fitted curve in the direction sought with a large enough effect; inconclusive = small, poorly fitted or top-dose-only effect, or effect the other way; inactive = no such curve, though single readings can be large or run the other way. Square brackets hold non-standard residues; d marks the D form. Peptide text beside a SMILES is read from it. * marks the point of attachment. ξ: configuration not given here. Cbz = O=C(OCc1ccccc1)*; ξA = CC(N)C(=O)O

What follows are compounds tested against Cytochrome P450 2C9 (Homo sapiens) (UniProt P11712) (assay: Cytochrome panel assay with activity outcomes). Conditions: recombinant CYP, pro-luciferin dealkylation, luminescence, p450-cyp2c9; series mostly up to 57.1 µM; activity, negative = inhibition: at the top concentration.
Cytochrome P450 2C9 (Homo sapiens), sequence (P11712 whole entry, looked up): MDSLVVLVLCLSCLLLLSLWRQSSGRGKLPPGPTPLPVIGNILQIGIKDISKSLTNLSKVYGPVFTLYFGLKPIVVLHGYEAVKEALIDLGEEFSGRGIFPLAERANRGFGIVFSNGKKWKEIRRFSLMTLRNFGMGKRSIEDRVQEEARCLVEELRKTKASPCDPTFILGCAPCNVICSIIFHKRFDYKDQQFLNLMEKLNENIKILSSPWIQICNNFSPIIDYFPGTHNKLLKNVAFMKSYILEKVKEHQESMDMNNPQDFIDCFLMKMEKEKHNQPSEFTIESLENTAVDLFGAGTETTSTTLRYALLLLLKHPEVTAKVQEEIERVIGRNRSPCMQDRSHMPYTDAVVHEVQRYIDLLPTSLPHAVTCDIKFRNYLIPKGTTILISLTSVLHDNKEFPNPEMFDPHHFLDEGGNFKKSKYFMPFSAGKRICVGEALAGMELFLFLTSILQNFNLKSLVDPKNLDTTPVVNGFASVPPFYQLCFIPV
% is set by controls: 0 for no effect and ±100 for the full control effect.

| Compound | activity, negative = inhibition | AC50 |
| --- | --- | --- |
| CC(C)[C@@H](OCc1ccccc1)[C@H](C)/C=N\OC[C@@H](O)[C@@H]1O[C@@H]2OC(C)(C)O[C@@H]2[C@H]1O | -22.1% [at 11.4 µM] |  |
| CCOc1ccccc1NC(=O)C(=O)NCC1CCCN1CC (configuration not stated) | -1.86% |  |
| Cc1ccc(/C(C#N)=C/c2cccc([N+](=O)[O-])c2)cc1 | -10.5% [at 11.4 µM] |  |
| Cc1ccc(Nc2nc(-c3sc(NC(=O)c4ccc([N+](=O)[O-])cc4)nc3C)cs2)cc1 | -23.8% |  |
| Nn1nnc2ccccc21 | -7.08% |  |
| CCc1ccc(N/C(SCc2ccccc2C)=C(/C#N)C(=O)NCc2ccco2)cc1 |  | 3.16 µM (active) |
| COC(=O)CNC(=O)C(C)NC(=O)CNC(=O)OCc1ccccc1 (stereo not drawn) (Cbz-Gly-[ξA]-Gly-OMe) | -11.6% |  |
| CCN(CC)CCN1C(=O)c2cccc3cc(N)cc(c23)C1=O | 13.4% [at 11.4 µM] |  |
| O=c1c2cnn(-c3ccccc3)c2nnn1/N=C/c1cccnc1 | 11.6% |  |
| O=C(O)COC(=O)Cc1ccccc1Nc1c(Cl)cccc1Cl |  | 1.58 µM (active) |
| N[C@@H](C(=O)O)c1cc(O)ccc1Cl | 24.1% |  |
| COc1ccc(-c2cn3c(C)c(C(=O)NCCN4CCOCC4)sc3n2)cc1 |  | 7.94 µM (active) |
| CCCCCCCNS(=O)(=O)c1cccc2c(Cl)cccc12 | -21.1% |  |
| O=C(Nc1cccc(F)c1)N1CCCC2(CCN(C(=O)c3cnccn3)CC2)C1 | -11.9% |  |
| CC(=O)ON(C(C)=O)S(=O)(=O)c1ccc(Cl)cc1 | -9.68% |  |
| CCc1c(C)c(C#N)c2nc3ccccc3n2c1N1CCN(c2cc(C)ccn2)CC1 |  | 1.26 µM (active) |
| Cc1ccccc1-c1nc(-c2ccc(NC(=O)c3cccs3)cc2)no1 |  | 12.6 µM (active) |
| O=C(Cn1c(C(F)(F)F)nc2ccccc21)c1ccccc1 |  | 10 µM (active) |
| COc1ccc(CC(=O)Nc2cccc(/C(C)=N/NC(=O)c3cccc([N+](=O)[O-])c3)c2)cc1 |  | 1.58 µM (active) |
| CC1(C)CC(=O)C(CCC(=O)c2ccccc2)C(C)(C)N1 (configuration not stated) | -16.3% |  |
| O=C(O)CCC(=O)N1CCOc2ccc(Cl)cc21 | 0.992% |  |
| CC(C)NC(=O)c1ccc2c(=O)n(Cc3ccco3)c(=S)[nH]c2c1 | -9.15% |  |
| CC(=O)Nc1ccc([N+](=O)[O-])cn1 | 9.45% |  |
| Cn1cccc1C(=O)N1CCC2(CC1)CN(c1ccccn1)C2 | 3.16% |  |
| C#CCCCO/N=C1/C[C@@H](O)[C@@H](O)[C@@H]2[C@@H]3C(=O)N([C@@H](C)c4ccccc4)C(=O)[C@H]3CC[C@H]12 | -17.4% [at 11.4 µM] |  |

| Compound | activity, negative = inhibition | AC50 |
| --- | --- | --- |
| CCOC(=O)CNc1c(-c2ccccc2)nc2ccc(Cl)cn12 |  | 2.82 µM (active) |
| C=C(C)c1cccc(C(C)(C)NC(=O)Nc2cc(C)ccc2OC)c1 |  | 10 µM (active) |
| Cc1ccc(C(=O)N/N=C/c2ccc(S(=O)(=O)O)o2)c(Cl)c1 | -29.6% |  |
| CCc1cc2cc(C)c(C)cc2nc1SCC(=O)NNC(=O)c1ccco1 | 2.57% |  |
| Cc1cc(-c2c(C)[nH]n(-c3ccccc3)c2=O)n(-c2ccccc2)n1 |  | 1.58 µM (active) |
| COc1ccc(C(=O)NC2(C(F)(F)F)C(=O)Nc3c2c(=O)[nH]c(=O)n3CCc2ccc(OC)c(OC)c2)cc1 (configuration not stated) | -20.4% |  |
| Cc1ccc(C)c(-c2cc(C(=O)Nc3nccs3)c3ccccc3n2)c1 |  | 2.82 µM (active) |
| NC1(C(=O)O)C[C@H](C(=O)O)[C@H](C(=O)O)C1 (some centres not stated) |  | 6.31 µM (active) |
| CC(=O)N1CCC2(CC1)CN(C(c1ccccc1)c1ccccc1)C2 | 3.24% |  |
| CO[C@H]1COC(=O)[C@H](Cc2ccccc2)NC(=O)C/C=C\[C@@H](C)[C@H](OC)COC(=O)C/C=C\[C@@H]1C | 2.05% [at 11.4 µM] |  |
| C#CCCCO/N=C1/C[C@@H](O)[C@@H](O)[C@@H]2[C@@H]3C(=O)N(Cc4ccccc4)C(=O)[C@H]3CC[C@H]12 | -13.5% [at 11.4 µM] |  |
| COc1ncc2nc(-c3ccc(F)cc3)c(=O)n(Cc3ccc(F)cc3)c2n1 | -4.72% |  |
| CCOC(=O)N/N=C/c1ccc(F)cc1 | -11% |  |
| Cc1ccc(C(=O)/C=C/c2c[nH]c3ccccc23)cc1 |  | 2.82 µM (active) |
| OC[C@@H]1O[C@@H](n2cnc3c(SCc4ccccc4)ncnc32)[C@@H](O)[C@H]1O | 5.12% [at 11.4 µM] |  |
| O=C(O)c1ccccc1N/N=C\c1ccnc2ccccc12 | -98.6% |  |
| O=C(O)/C(=C\c1ccccc1)c1ccccc1 | -20.6% [at 11.4 µM] |  |
| COCC(=O)N1CCC2(CC1)CN(Cc1ccccc1OC)C2 | 16.9% |  |
| CC(C)(C)NC(=O)CN(Cc1cccs1)C(=O)CCC(=O)Nc1nccs1 | -15.4% |  |
| Cc1cc(C2(c3cc(C)c(O)c(C(=O)O)c3)OS(=O)(=O)c3ccccc32)cc(C(=O)O)c1O | 14.9% [at 11.4 µM] |  |
| N#C/C(=C(/O)CN1CCCCC1)c1nc(-c2ccc(Cl)cc2)cs1 | 0.314% |  |
| COc1ccc(N2CCN(C(=N)/C(C(C)=O)=C(\C)O)CC2)cc1 | -13.8% |  |
| CN1CCN(c2nc(-c3cccc(C#N)c3)nc3ccccc23)CC1 | -2.12% [at 2.29 µM] |  |
| COC(=O)[C@@H]1C[C@H]1[C@@H](NC(=O)c1cc(C)nn1C)c1ccccc1 | -53.8% |  |
| O=C1N=C(N2CCC(Cc3ccccc3)CC2)S/C1=C/c1cn[nH]c1-c1ccccc1 |  | 0.447 µM (active) |

| Compound | activity, negative = inhibition | AC50 |
| --- | --- | --- |
| N[C@H](CO)C(=O)NCC(=O)O (H-[dS]-Gly-OH) | 7.87% [at 11.4 µM] |  |
| O=C(O)C1CCCCC1C(=O)Nc1cc(Cl)ccc1Cl (configuration not stated) | -16% |  |
| N#Cc1nc(COc2ccccc2Cl)oc1NCc1ccco1 |  | 1.78 µM (active) |
| COc1ccc2nc(NC(=O)CSc3nnc(C)s3)sc2c1 | -8.02% |  |
| COc1ccc(CCN(C)CCC(=O)Nc2c(C)cc(C)cc2C)cc1OC | -24.7% |  |
| c1ccc(-c2nc(NCc3cccnc3)c3ccccc3n2)cc1 |  | 3.55 µM (active) |
| CC1(C)Cc2c(C#N)c(SCc3ccccc3)nc(N3CCOCC3)c2CO1 |  | 0.708 µM (active) |
| CSc1nsc(SCc2ccc(Cl)cc2)n1 |  | 0.355 µM (active) |
| Cc1nc(SCC(=O)c2cc3ccccc3oc2=O)c(C#N)c(C)c1C(=O)Nc1ccccc1 |  | 0.794 µM (active) |
| COc1ccc2nc(SCC(=O)Nc3ccc4c(c3)OCCO4)[nH]c2c1 |  | 2.24 µM (active) |
| CNc1cc(CS(=O)c2ccccc2)nc(-c2ccccc2)n1 (configuration not stated) | -22.8% |  |
| CN(C)c1ncc2nc(CCc3ccccc3)c(=O)n(CCc3ccccc3)c2n1 |  | 12.6 µM (active) |
| O=C1NCCN1Cc1ccccc1F |  | 12.6 µM (active) |
| O=C(Nc1cccc2ncccc12)c1cccc(F)c1 | 29.7% |  |
| CCn1c(SCc2ccc(C(=O)Nc3nccs3)cc2)nnc1-c1ccc(NC(C)=O)cc1 |  | 1.78 µM (active) |
| O[C@@](CCN1CCCCC1)(c1ccccc1)C1CCCCC1 |  | inactive |
| O=c1nc(N2CCCCCC2)nc(N2CCCCCC2)[nH]1 | -2.89% |  |
| CC1CC(C)CN(C(=O)CSc2nnc(CSc3ncccn3)n2C)C1 (configuration not stated) | -14.4% |  |
| Cc1cc(SCC(=O)c2ccccc2)nc(SCC(=O)c2ccccc2)n1 |  | 0.891 µM (active) |
| CCn1c(SCC(=O)Nc2sc3c(c2C#N)CCC(C(C)(C)C)C3)nnc1-c1ccco1 (configuration not stated) |  | 8.91 µM (active) |
| CN(C)S(=O)(=O)c1cccc(NC(=O)COC(=O)c2ccc(Br)o2)c1 |  | 6.31 µM (active) |
| CC(C)Cn1c(SCc2nc3ccccc3c(=O)[nH]2)nc2ccccc2c1=O |  | 2 µM (active) |
| Cn1cccc1C(=O)N1CCC2(CCCN(c3ccc(-c4ccccc4)cc3)C2)CC1 |  | 15.8 µM (active) |
| COCCn1c(=O)c(-c2cccs2)nc2cnc(Oc3ccc(OC)cc3)nc21 |  | 5.01 µM (active) |
| CCCCCCCCCCCCCC(=O)O[C@H](CC(=O)O)C[N+](C)(C)C | 22.3% |  |

| Compound | activity, negative = inhibition | AC50 |
| --- | --- | --- |
| O=C(c1ccc(Br)cc1)c1cc([N+](=O)[O-])ccc1N1CCCCC1 |  | 2.51 µM (active) |
| CCOC(=O)c1[nH]c(COC(=O)CCOc2ccccc2OC)c(C(=O)OCC)c1C |  | 4.47 µM (active) |
| CCOc1cc(CNCCCN2CCOCC2)cc(Br)c1OCC(=O)Nc1cccc(C(F)(F)F)c1 | -9.88% |  |
| Clc1ccccc1-c1nc(-n2ccnc2)c2ccccc2n1 | -16.4% [at 2.29 µM] |  |
| Oc1ccc(CNCc2ccccc2)c2cccnc12 | -9.84% [at 11.4 µM] |  |
| Cc1ccccc1-n1c(=O)cc(N2CC(C)OC(C)C2)[nH]c1=O (configuration not stated) | -1.49% |  |
| Nc1nc(SCC(=O)O)[nH]c(=O)c1N | -6.53% [at 11.4 µM] |  |
| CCC(C)NC(=O)C1c2cc(OC)c(OC)cc2C(=O)N(C)C1c1cccs1 (configuration not stated) | 4.6% |  |
| COc1ccccc1-c1nc(NC2CC2)c2ccccc2n1 | 5.77% [at 2.29 µM] |  |
| CC(C)NC[C@@H](O)COc1ccccc1-n1cccc1 | 6.41% |  |
| CC(=O)NCCNc1nc(-c2ccccc2Cl)nc2ccccc12 | 15.4% [at 2.29 µM] |  |
| O=[N+]([O-])c1ccc2c(N=Nc3ccc4ccccc4c3O)c(O)cc(S(=O)(=O)O)c2c1 |  | 3.16 µM (active) |
| CC/C(O)=C(\C#N)c1nnc2n1CCCCC2 | -30.9% |  |
| O=C(Nc1ccccc1)C(Cc1ccccc1)NC(=O)C12CC3CC(CC(C3)C1)C2 (configuration not stated) | -27.7% |  |
| Cc1ccc(C(=O)NC(=S)Nc2ccc(S(=O)(=O)N3CCN(C)CC3)cc2)cc1 |  | 14.1 µM (active) |
| CC(C)=CCC/C(C)=C/CO/N=C1/C[C@@H](O)[C@@H](O)[C@@H]2[C@@H]3C(=O)N(Cc4ccc5c(c4)OCO5)C(=O)[C@H]3CC[C@H]12 | -26.4% [at 11.4 µM] |  |
| O=C(c1ccco1)N1CCN(c2cc(=O)n(C3CCCCC3)c(=O)[nH]2)CC1 | -1.48% |  |
| CCCCCCCCCCCCCCC/C=C\[C@H](O)[C@@H](NC(=O)CCCCCCCCCCCCC)OC (tested in a mixture with another compound) | -1.65% |  |
| CCCC[C@H]1C[C@@H]1[C@@H]1N(P(=O)(c2ccccc2)c2ccccc2)[C@](CO)(c2ccccc2)CC12CC2 |  | 15.8 µM (active) |
| CN(CCCNC(=O)c1cccn2c(=O)c3ccccc3nc12)Cc1ccccc1 |  | 17.8 µM (active) |
| CCC(C)(C(=O)NC1CCCC1)N(CC1CCCO1)C(=O)c1ccc2c(c1)OCO2 (configuration not stated) | -11.3% |  |
| CN(C)Cc1ccccc1-c1cc(-n2ccnc2)ncn1 | -14.3% [at 2.29 µM] |  |
